In the library only some 5% were active in any assay of this set; here they are far more common.
VACV Venus inh = qHTS for Stage-Specific Inhibitors of Vaccinia Orthopoxvirus: Venus Reporter Primary qHTS; AID 720580, 2013; Vaccinia virus Venus reporter expression, fluorescence; 330,000 compounds, 0.46% hits; Potency, µM (titrated, usually from 36.5 µM), inactives show at the highest dose activity change, negative = inhibition, usual class: inhibitors; calls by dose curve; tested in A549 cells; note: potency is the fitted concentration of half-maximal effect; nearly all actives have a fitted effect of over 30% in size
HCMV inh = qHTS Assay for inhibitors of the human cytomegalovirus (HCMV). AID 1259415, 2018. HFF cells, HCMV-luciferase reporter, 72 h; hits give low values. 410,000 compounds, 4.5% hits. activity change, negative = inhibition, % at 57.5 µM; in the data active = activity change below about -60%; inconclusive = no clear call, values can overlap the other calls; inactive = above about -39%
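Inhibition of viral replication was scored as loss of reporter luminescence in HFFs infected with HCMV-luciferase (MOI 1 PFU/cell) for 72 h; compounds tested at 2 doses, normalized to buffer and Salinomycin controls.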
VACV mCherry inh = qHTS for Stage-Specific Inhibitors of Vaccinia Orthopoxvirus: mCherry Reporter Primary qHTS | 310,000 compounds, 0.63% hits | Vaccinia virus mCherry reporter infection, fluorescence | Potency, µM (highest dose often 36.5 µM), inactives show top-dose activity change, negative = inhibition, usual class: inhibitors | AID 720579, 2013; calls by dose curve; tested in A549 cells; note: potency is the fitted concentration of half-maximal effect; nearly all actives have a fitted effect of over 35% in size
TbPYK inhibitor = qHTS of Trypanosoma Brucei Inhibitors | pyruvate kinase (Trypanosoma brucei), Q57TT1 | TbPYK enzyme, Kinase-Glo Plus ATP luminescence, 45 min | Potency, µM (titrated, usually from 76.8 µM), inactives show at the top dose activity, negative = inhibition, actives largely listed as inhibitors | 410,000 compounds, 0.12% hits; note: potency is the fitted concentration of half-maximal effect; nearly all actives have a fitted effect of over 50% in size
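TbPYK + substrate in 50 mM TEA pH 7.2, 100 mM KCl, 10 mM MgCl2, 0.05% BSA, 0.01% Tween-20; cpd pinned; ADP 130 uM final; 45 min RT; Kinase-Glo Plus 10 min; luminescence endpoint.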
LmPK inhibitor = qHTS Assay for Inhibitors of Leishmania Mexicana Pyruvate Kinase (LmPK) | Q27686 | purified LmPK, Kinase-Glo ATP luminescence, 1 h | Potency, µM (top dose mostly 57.5 µM), for inactives: at the top dose activity change, negative = inhibition, hits mostly inhibitors | 290,000 compounds, 0.37% hits; note: potency is the fitted concentration of half-maximal effect
Target sequence (Q27686 whole entry, looked up): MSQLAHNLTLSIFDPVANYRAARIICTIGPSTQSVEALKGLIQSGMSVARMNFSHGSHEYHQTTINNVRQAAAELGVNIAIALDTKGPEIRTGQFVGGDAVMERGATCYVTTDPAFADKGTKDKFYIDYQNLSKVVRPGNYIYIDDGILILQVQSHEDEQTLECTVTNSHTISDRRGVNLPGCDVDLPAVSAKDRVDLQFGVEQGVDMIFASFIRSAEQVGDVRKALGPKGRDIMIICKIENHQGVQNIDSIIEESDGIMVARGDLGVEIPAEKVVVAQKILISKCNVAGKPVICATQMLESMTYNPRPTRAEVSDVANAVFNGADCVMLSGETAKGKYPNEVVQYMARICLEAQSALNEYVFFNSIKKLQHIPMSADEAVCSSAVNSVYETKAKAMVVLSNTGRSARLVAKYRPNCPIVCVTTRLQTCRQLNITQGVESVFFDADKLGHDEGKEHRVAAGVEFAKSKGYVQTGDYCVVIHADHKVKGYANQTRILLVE
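Purified LmPK (0.1 nM) with 0.5 mM PEP and 0.1 mM ADP in imidazole buffer pH 7.2 with MgCl2/KCl, 1 h at room temperature. ATP formed was read by luciferase luminescence and normalized to no-enzyme and uninhibited controls.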
Starred values were filed as active, the others as inactive; i = inactive; ? = inconclusive; . = no result given; [ ] = another dose, or the depositor's remark. Unless noted, calls come from the whole dose curve; as a rule, active = well fitted curve in the direction sought with a large enough effect; inconclusive = small, poorly fitted or top-dose-only effect, or another doubt; inactive = no such curve, though single readings can be large; an effect the other way counts as inactive or inconclusive. % is set by controls: 0 for no effect and ±100 for the full control effect.

SMILES | VACV Venus inh | HCMV inh | VACV mCherry inh | TbPYK inhibitor | LmPK inhibitor
Cc1cc(N2C(=O)C(O)=C(C(=O)c3ccco3)C2c2cccc(Oc3ccccc3)c2)no1 (stereo not given) | 3% | -8 | i | 0% | 6%
O=C(Oc1ccc(Br)cc1C(=O)/C=C/c1ccccc1F)c1ccco1 | -3% | -78* | ? | 2% | .
CCC(C)S(=O)(=O)c1oc(-c2cccs2)nc1S(=O)(=O)c1ccccc1 (stereo not given) | -8%[7.34 µM] | -102* | -10%[7.34 µM] | 1% | .
N#C/C(=C\c1ccc(Sc2ccc(Cl)cc2)o1)c1nc2ccccc2[nH]1 | -23% | -68* | ? | -6% | -1%
CC1CCC(C(=O)c2c(O)c3ccccc3oc2=O)CC1 (stereo not given) | . | -100* | . | 4% | -1%
CCN1C(c2ccc(F)cc2)=CS/C1=C(\C#N)c1nnc2n1-c1ccccc1SC2 | -21% | -24 | -5% | -3% | 16%
CCOc1ccc(NC(=O)C(Cc2ccccc2)N2C(=O)c3cccc4cccc(c34)C2=O)cc1 (stereo not given) | 60% | -99* | i | 0% | 0%
O=C(O)c1ccc2c(c1)C(=O)/C(=C/c1ccccc1)C2=O | 73% | ? | 46% | 35µM* | 0%
CN(NS(=O)(=O)c1ccc(Br)cc1)c1nc(C(F)(F)F)nc2ccccc12 | -29% | -64* | -15% | 3% | -2%
CC1CCc2nc(NC(=O)c3ccc(S(=O)(=O)N4CCCc5ccccc54)cc3)sc2C1 (stereo not given) | -18% | -87* | -10% | 1% | -2%
Cc1cc(Br)c2nc(-c3ccccc3)c(Cc3cccc(Cl)c3)n2c1 | -6% | 130 | -13% | -3% | .
Cc1ccc(C(=O)OCC(=O)Nc2cccc(S(=O)(=O)N3CCCCC3)c2)o1 | . | -4 | . | 4% | .
C=C(C)COc1ccc(-c2[nH]ncc2Oc2ccc(OC)cc2)c(O)c1 | ? | -33 | 14µM* | 6% | 3%
CCN(CC)CCn1c2c(c(SCC(=O)Nc3cc(OC)cc(OC)c3)nc1=O)CCC2 | -26% | -1 | -4% | -5% | .
O=C(c1ccc2c(c1)N(Cc1ccc(F)cc1)C(=O)c1ccccc1S2=O)N1CCC(Cc2ccccc2)CC1 (stereo not given) | -13% | -78* | -17% | 2% | .
COc1ccc(S(=O)(=O)n2nc(C)c(S(=O)(=O)N3CCOCC3)c2C)cc1OC | . | . | . | . | 1%
CN1CCN(c2ccc(NC(=O)c3ccc(-c4ccc(Cl)cc4)o3)cc2)CC1 | 11µM* | 18 | ? | -3% | 5%
O=C(O)c1ccc(N=Nc2c(O)[nH]c3ccccc23)cc1 | 23% | 15 | i | -28% | 14µM*
CCCn1c(-c2ccc(OC)cc2)nc2ccccc21 | . | -9 | . | 6% | -2%
COC(=O)c1ccc(N2C(c3cc(OC)cc(OC)c3)=Cc3ccc(OC)cc3C2CC(=O)c2ccco2)cc1 (stereo not given) | 0% | 24 | 19% | -6% | .
O=C(NCCCSc1ccccc1)c1cc(Cl)ccc1O | . | -84* | . | 0% | -5%
CC1(C)C(=O)OC(C(=O)c2ccc(C(C)(C)C)cc2)C(C)(C)C1=O (stereo not given) | -20% | 21 | . | 1% | -1%
CN(C)CCNC(=O)c1ccc2c(c1)NC(=O)C(CS(=O)(=O)Cc1cccc(Br)c1)N2 (stereo not given) | -8% | 101 | -14% | -9% | .
COc1ccc(NC(=O)O/N=C2/CCCc3ccc(OC)cc32)cc1 | . | -73* | . | -19% | 4%
CN1CCN(CC(=O)N2CCn3c4c(c5cc(C6CCCCC6)ccc53)CCCC42)CC1 (stereo not given) | ? | . | 11µM* | -6% | -8%
O=C(COC(=O)c1ccc(Cl)nc1)Nc1ccc(N2CCOCC2)cc1 | -5% | 1 | -27% | 1% | .
CC(=O)OC(C)(C)/C=C/C(=O)[C@](C)(O)[C@H]1[C@H](O)C[C@@]2(C)[C@@H]3CC=C4[C@H](C[C@H](O)C(=O)C4(C)C)[C@]3(C)C(=O)C[C@]12C | 8.9µM* | . | ? | -8% | 1%
COc1cnc(-c2ccccn2)nc1N(C)c1ccccc1 | ? | -98* | ? | 5% | -2%
COc1ccc(Cc2nc3ccccc3n2CC(=O)N/N=C/c2ccc(C)cc2O)cc1OC | -8% | 19 | -15% | 1% | 5%

From PubChem BioAssay
